“And” between values parts separate entries of the source, which are not always exact repeats. Equal entries are not always repeated. Some compounds were tested as several samples or in several runs, with calls that do not always agree. The source made the active and inactive calls. The calls were made as follows: active = hit-call score of the fitted dose curve at least 0.9, where 1 is the maximum; inactive = score below 0.9.
Columns and labels:
[1] = read-out: Tissue Factor, F3 (gene 2152); experiment: BSK_CASM3C_TissueFactor: BioMAP Diversity Plus: CASM3C Assay for Tissue Factor Biomarker Activity (AID 2283052); conditions: primary human coronary artery smooth muscle cells; actives raise or lower the signal;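 also: cell surface tissue factor protein level read by ELISA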
[2] = read-out: Interferon-gamma inducible Protein 10 (IP10), CXCL10 (gene 3627); experiment: BSK_hDFCGF_IP10: BioMAP Diversity Plus: hDFCGF Assay for Interferon-gamma inducible Protein 10 (IP10) Biomarker Activity (AID 2283053); conditions: primary human foreskin fibroblasts; actives raise or lower the signal
Summary of the method: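 Primary human foreskin fibroblasts exposed to chemicals for 24 h. IP-10 measured by ELISA; changes fitted bidirectionally against DMSO baseline.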

[3] = read-out: Urokinase-type plasminogen activator receptor (uPAR), PLAUR (gene 5329); experiment: BSK_CASM3C_uPAR: BioMAP Diversity Plus: CASM3C Assay for Urokinase-type plasminogen activator receptor (uPAR) Biomarker Activity (AID 2283054); conditions: primary human coronary artery smooth muscle cells; actives raise or lower the signal;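 also: cell-surface uPAR protein level quantified by ELISA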
[4] = read-out: Vascular cell adhesion molecule 1 (VCAM1), VCAM1 (gene 7412); experiment: BSK_CASM3C_VCAM1: BioMAP Diversity Plus: CASM3C Assay for Vascular cell adhesion molecule 1 (VCAM1) Biomarker Activity (AID 2283055); conditions: primary human coronary artery smooth muscle cells; actives raise or lower the signal;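 also: VCAM-1 protein level quantified by ELISA on the cells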
[5] = read-out: Collagen III, COL3A1 (gene 1281); experiment: BSK_hDFCGF_CollagenIII: BioMAP Diversity Plus: hDFCGF Assay for Collagen III Biomarker Activity (AID 2283056); conditions: primary human foreskin fibroblasts; actives raise or lower the signal
Summary of the method: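 ELISA read-out of collagen III from human skin fibroblast cultures sampled 24 h post-dosing. Values were derived by bidirectional fitting relative to the DMSO vehicle control.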

[6] = read-out: Epidermal growth factor receptor (EGFR), EGFR (gene 1956); experiment: BSK_hDFCGF_EGFR: BioMAP Diversity Plus: hDFCGF Assay for Epidermal growth factor receptor (EGFR) Biomarker Activity (AID 2283057); conditions: primary human foreskin fibroblasts; actives raise or lower the signal
Summary of the method: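 Primary human foreskin fibroblasts (hDFCGF system), sampled 24 h after dosing; EGFR quantified by ELISA. Bidirectional fit relative to DMSO baseline; SRB total-protein staining in parallel cultures for cytotoxicity.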

[7] = read-out: Interleukin-8 (IL8), CXCL8 (gene 3576); experiment: BSK_hDFCGF_IL8: BioMAP Diversity Plus: hDFCGF Assay for Interleukin-8 (IL8) Biomarker Activity (AID 2283058); conditions: primary human foreskin fibroblasts; actives raise or lower the signal
Summary of the method: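 Cells used are human skin primary fibroblasts. Chemical is added, cultures run 24 h, then IL-8 is quantified by ELISA, and gain or loss versus DMSO control is fitted in both directions.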

[8] = BSK_hDFCGF_Proliferation: Cell Proliferation Assessment in the BioMAP Diversity Plus: hDFCGF Assay (AID 2283059); conditions: primary human foreskin fibroblasts;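 also: curves fitted for both rise and fall of signal versus DMSO baseline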
Summary of the method: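 This proliferation readout used SRB total-protein staining of human foreskin fibroblasts […], normalized to DMSO with bidirectional curve fitting.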

[9] = read-out: Macrophage colony-stimulating factor (MCSF), CSF1 (gene 1435); experiment: BSK_hDFCGF_MCSF: BioMAP Diversity Plus: hDFCGF Assay for Macrophage colony-stimulating factor (MCSF) Biomarker Activity (AID 2283060); conditions: primary human foreskin fibroblasts; actives raise or lower the signal
Summary of the method: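 Primary human foreskin fibroblasts dosed with chemical; 24 h later, M-CSF quantified by ELISA; curves fitted in both directions vs DMSO negative control.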

[10] = BSK_hDFCGF_SRB: Viability Assessment in the BioMAP Diversity Plus: hDFCGF Assay (AID 2283061); conditions: primary human foreskin fibroblasts;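 also: cells exposed to compound for 24 h before the read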
Summary of the method: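 Readout is SRB absorbance at 560 nm, reflecting total protein in parallel cultures of human foreskin fibroblasts harvested 24 h after chemical dosing. Activity was fitted bidirectionally relative to DMSO.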

| Structure (SMILES) | outcome [1] | outcome [2] | AC50 [3] | AC50 [4] | outcome [5] | outcome [6] | outcome [7] | AC50 [8] | AC50 [9] | outcome [10] | AC50 [2] | outcome [3] | outcome [4] | outcome [8] | outcome [9] | AC50 [5] | AC50 [7] | AC50 [10] | AC50 [1] | AC50 [6] |
| --- | --- | --- | --- | --- | --- | --- | --- | --- | --- | --- | --- | --- | --- | --- | --- | --- | --- | --- | --- | --- |
| O=C1c2ccccc2C(=O)c2c(O)ccc(O)c21 | inactive | inactive | 4.99 µM (active) | 5.44 µM (active) | inactive | inactive | inactive | 3.14 µM (active) | 1.38 µM (active) | inactive | – | – | – | – | – | – | – | – | – | – |
| O=C1OC2(c3ccccc31)c1ccc(O)c(Br)c1Oc1c2ccc(O)c1Br | inactive | – | – | – | inactive | inactive | inactive | 20 µM (active) | 20 µM (active) | inactive | 20 µM (active) | inactive | inactive | – | – | – | – | – | – | – |
| C[C@@H]1CCN(C(=O)[C@H](CCCN=C(N)N)NS(=O)(=O)c2cccc3c2NC[C@H](C)C3)[C@@H](C(=O)O)C1 | inactive | inactive | – | – | inactive | inactive | inactive | – | – | inactive | – | inactive | inactive | inactive | inactive | – | – | – | – | – |
| CSCCC=O | inactive | inactive | – | – | inactive | inactive | inactive | – | – | inactive | – | inactive | inactive | inactive | inactive | – | – | – | – | – |
| Clc1cc(Cl)c(-c2c(Cl)c(Cl)cc(Cl)c2Cl)cc1Cl | inactive | – | – | – | – | inactive | – | 3.7 µM (active) | 8.48 µM (active) | – | 16 µM (active) | inactive | inactive | – | – | 4.19 µM (active) | 15.8 µM (active) | 14.7 µM (active) | – | – |
| CC1(C)C2=CCCC(C)(C)[C@]23CC[C@H]1C3 | – | – | 20 µM (active) | 30.8 µM (active) | – | inactive | inactive | 8.84 µM (active) | 30.2 µM (active) | – | 34.9 µM (active) | – | – | – | – | 20 µM (active) | – | 31.9 µM (active) | 30.9 µM (active) | – |
| O=CN1CCOCC1 | inactive | inactive | – | – | inactive | inactive | inactive | – | – | inactive | – | inactive | inactive | inactive | inactive | – | – | – | – | – |
| CCCCCC(C=O)=Cc1ccccc1 | – | inactive | 39.3 µM (active) | 31.2 µM (active) | – | inactive | inactive | 31.4 µM (active) | – | – | – | – | – | – | inactive | 31 µM (active) | – | 31.5 µM (active) | 20 µM (active) | – |
| CC(=O)Nc1ccc(C(=O)CCl)cc1 | – | – | 5.2 µM (active) | 4.84 µM (active) | – | inactive | – | 3.18 µM (active) | 8.76 µM (active) | – | 9.56 µM (active) | – | – | – | – | 7.2 µM (active) | 9.4 µM (active) | 11.2 µM (active) | 3.97 µM (active) | – |
| CC(C)(N=C=O)c1cccc(C(C)(C)N=C=O)c1 | inactive | inactive | – | – | inactive | inactive | inactive | 29.9 µM (active) | – | inactive | – | inactive | inactive | – | inactive | – | – | – | – | – |
| C=C(C)C(=O)OCCOCCOCCOC(=O)C(=C)C | inactive | inactive | – | – | inactive | inactive | inactive | – | 0.0819 µM (active) | inactive | – | inactive | inactive | inactive | – | – | – | – | – | – |
| Cc1cc(CCC(=O)OCCOCCOCCOC(=O)CCc2cc(C)c(O)c(C(C)(C)C)c2)cc(C(C)(C)C)c1O | inactive | inactive | – | – | – | inactive | inactive | 22.8 µM (active) | – | inactive | – | inactive | inactive | – | inactive | 23.1 µM (active) | – | – | – | – |
| CC(=O)c1c(C)c([N+](=O)[O-])c(C(C)(C)C)c([N+](=O)[O-])c1C | inactive | inactive | – | – | inactive | inactive | inactive | – | – | inactive | – | inactive | inactive | inactive | inactive | – | – | – | – | – |
| CCC(C)c1cc([N+](=O)[O-])cc([N+](=O)[O-])c1OC(=O)OC(C)C (centres undefined) | – | – | 24.3 µM (active) | 32.1 µM (active) | – | inactive | – | 4.37 µM (active) | 6.2 µM (active) | – | 8.25 µM (active) | – | – | – | – | 6.86 µM (active) | 13.4 µM (active) | 9.55 µM (active) | 12.1 µM (active) | – |
| CCOC(=O)C(C#N)=C(c1ccccc1)c1ccccc1 | inactive | inactive | – | – | – | inactive | inactive | 29.5 µM (active) | 23.3 µM (active) | inactive | – | inactive | inactive | inactive | inactive | 29.7 µM (active) and 21.9 µM (active) | – | – | – | – |
| CC(C)(C)CC(C)(C)c1ccc(OCCOCC[N+](C)(C)Cc2ccccc2)cc1 | – | – | 7.34 µM (active) | 8.31 µM (active) | – | inactive | – | 0.496 µM (active) | 6.64 µM (active) | – | 8.05 µM (active) | – | – | – | – | 2.22 µM (active) | 5 µM (active) | 6.6 µM (active) | 5 µM (active) | – |
| c1ccc2cc(Nc3ccc(Nc4ccc5ccccc5c4)cc3)ccc2c1 | inactive | inactive | – | – | inactive | inactive | inactive | – | – | inactive | – | inactive | inactive | inactive | inactive | – | – | – | – | – |
| O=C(Nc1ccc2c(O)c(N=Nc3ccc(N=Nc4ccc(S(=O)(=O)O)cc4)cc3)c(S(=O)(=O)O)cc2c1)c1ccccc1 | inactive | – | – | – | inactive | inactive | inactive | – | 30.8 µM (active) and 29.3 µM (active) | – | 25.5 µM (active) and 36.2 µM (active) | inactive | inactive | inactive | – | – | – | 35.3 µM (active) | – | – |
| COc1cc(Cl)c(OC)cc1N | inactive | inactive | – | – | inactive | inactive | inactive | – | – | inactive | – | inactive | inactive | inactive | inactive | – | – | – | – | – |
| CC1(C)CCC[C@]2(C)[C@H]3CCO[C@]3(C)CC[C@@H]12 | inactive | – | 34 µM (active) and 31.4 µM (active) | 34.1 µM (active) and 33.7 µM (active) | – | – | – | 12.1 µM (active) and 30.5 µM (active) | 36.6 µM (active) and 30.8 µM (active) | – | 36.5 µM (active) and 37.9 µM (active) | – | – | – | – | 31.4 µM (active) and 30.6 µM (active) | 37.9 µM (active) and 35.9 µM (active) | 33.8 µM (active) and 36.4 µM (active) | 1.65 µM (active) | 32 µM (active) and 33 µM (active) |
| O=C1OC[C@H](Cc2cccc(O)c2)[C@H]1Cc1cccc(O)c1 | inactive | inactive | – | – | inactive | inactive | inactive | – | – | inactive | – | inactive | inactive | inactive | inactive | – | – | – | – | – |
| CCCCOC(=O)CCCCCCCC(=O)OCCCC | inactive | inactive | – | – | inactive | inactive | inactive | – | – | inactive | – | inactive | inactive | inactive | inactive | – | – | – | – | – |
| CCCCCCC(CO)CCCC (centres undefined) | inactive | – | – | 2.22 µM (active) | – | inactive | – | 35.1 µM (active) and 31.4 µM (active) | 33.8 µM (active) and 30.2 µM (active) | – | 30.6 µM (active) and 32.5 µM (active) | inactive | inactive | – | – | 29.6 µM (active) and 31.9 µM (active) | 37.9 µM (active) and 37.8 µM (active) | 30.8 µM (active) and 31.4 µM (active) | – | – |
